Where “and” joins values, the source holds several entries; their conditions need not be identical. Equal entries are not always repeated. Results filed as inconclusive are left out. A call without a number means that no potency is given here. Some structures have more than one record in an assay (separate samples or runs), and their calls can disagree. Calls of active or inactive are those of the source. Unless noted, calls come from the whole dose curve; as a rule, active = well fitted curve in the direction sought with a large enough effect; inconclusive = small, poorly fitted or top-dose-only effect, or another doubt; inactive = no such curve, though single readings can be large; an effect the other way counts as inactive or inconclusive.

29 compounds from PubChem BioAssay (NCATS) can be followed below.

Assay [1] has as its target Guanine nucleotide-binding protein G(i) subunit alpha-1 (Homo sapiens) (UniProt P63096). The experiment in a line: qHTS Assay for Inhibitors of RGS12 GoLoco Motif Activity (Green Fluorophore) (AID 879).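 Note: negative values mean loss of peptide binding seen as reduced polarization.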 An outline of the steps:
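Fluorescence polarization assay: 50 nM Gαi1 with 10 nM FITC-labeled RGS12 GoLoco peptide in 10 mM Tris pH 7.5, 150 mM NaCl, 0.1 mM GDP, 0.05% NP40, 10 min at room temperature with compound.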

In assay [2] the target is Cytochrome P450 3A4 (Homo sapiens) (UniProt P08684). The assay is described as follows: qHTS Assay for Inhibitors and Substrates of Cytochrome P450 3A4 (AID 884). For activity change, negative = inhibition: series mostly up to about 57 µM. Note: nearly all actives have a fitted effect of over 50% in size. Note: potency is the fitted concentration of half-maximal effect. A digest of the protocol: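 20 nM human CYP3A4 with 25 uM Luciferin-PPXE (at KM) in 200 mM KPO4, preincubated 10 min with compound; NADPH regeneration started a 60 min RT reaction. Luciferin detected by luminescence, normalized to 57 uM ketoconazole as full inhibition.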
Cytochrome P450 3A4 (Homo sapiens), sequence (P08684 whole entry, looked up): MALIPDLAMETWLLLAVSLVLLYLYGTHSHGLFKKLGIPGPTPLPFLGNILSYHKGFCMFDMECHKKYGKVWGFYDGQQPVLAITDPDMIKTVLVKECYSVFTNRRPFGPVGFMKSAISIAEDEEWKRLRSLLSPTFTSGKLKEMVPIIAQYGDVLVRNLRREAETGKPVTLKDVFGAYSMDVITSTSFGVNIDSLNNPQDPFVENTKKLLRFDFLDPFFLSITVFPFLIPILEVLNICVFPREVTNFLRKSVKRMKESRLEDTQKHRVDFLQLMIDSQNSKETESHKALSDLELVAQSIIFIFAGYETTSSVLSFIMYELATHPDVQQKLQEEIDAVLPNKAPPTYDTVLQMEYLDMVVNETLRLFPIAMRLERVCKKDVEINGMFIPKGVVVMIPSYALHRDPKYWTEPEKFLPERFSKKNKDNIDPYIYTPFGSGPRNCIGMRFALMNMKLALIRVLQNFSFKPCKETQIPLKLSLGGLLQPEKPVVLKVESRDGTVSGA

For assay [3] the target is unchanged. The experiment in a line: qHTS Assay for Activators of Cytochrome P450 3A4 (AID 885). Note: nearly all actives have a fitted effect of over 65% in size. An outline of the steps: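 Signal was normalized against complete inhibition by 57 uM ketoconazole. The reaction used 20nM CYP3A4 with 25uM Luciferin-PPXE, 10-min compound preincubation and a 60-min NADPH-supported step at RT.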
Assay [4] addresses Cytochrome P450 2C19 (Homo sapiens) (UniProt P33261). The assay is described as follows: qHTS Assay for Inhibitors and Substrates of Cytochrome P450 2C19 (AID 899). Note: nearly all actives have a fitted effect of over 60% in size. Note: potency is the fitted concentration of half-maximal effect. A digest of the protocol:
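Luminescence readout of luciferin formed from 10uM Luciferin-H EGE (KM level) by 5 nM CYP2C19 in 50mM KPO4. 60 min NADPH-driven reaction at 37C after 10 min compound preincubation; data scaled to 57uM ketoconazole inhibition.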
(In general: qHTS replaces the single test concentration by a dilution series.)

The nature of assay [5]: qHTS Assay for Identification of Small Molecule Antagonists for NFkB Signaling Pathway (AID 895; active = well fitted inhibition curve with a large enough effect in the signal ratio, with a control signal flat, not every such curve was filed as active; the % refers to the signal ratio; note: potency is the fitted concentration of half-maximal effect). An outline of the steps: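 Beta-lactamase reporter read-out (460 and 530 nm emission ratio, 405 nm excitation, 2 hrs substrate loading RT) after 5 hr stimulation with 10 pM TNF alpha in compound-treated NFkB-bla ME-180 cells in low-serum medium.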
Assay [6] addresses Cytochrome P450 2C9 (Homo sapiens) (UniProt P11712). The assay is described as follows: qHTS Assay for Inhibitors and Substrates of Cytochrome P450 2C9 (AID 883). Note: nearly all actives have a fitted effect of over 60% in size. Note: potency is the fitted concentration of half-maximal effect. An outline of the steps:
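Luminescent read-out of deoxyluciferin hydroxylation, normalized to 57uM sulphaphenazole (AC100). Reaction: 10nM enzyme, 100uM Luciferin-H (equal to KM), 25mM KPO4, 10 min compound preincubation, then 60 min with NADPH regeneration, both at 37C.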

The target of assay [7] is Cytochrome P450 2D6 (Homo sapiens) (UniProt P10635). The assay is described as follows: qHTS Assay for Inhibitors and Substrates of Cytochrome P450 2D6 (AID 891).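 For activity change, negative = inhibition: luciferin methyl ether substrate demethylated by CYP2D6 with NADPH regeneration.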 Note: nearly all actives have a fitted effect of over 60% in size. Note: potency is the fitted concentration of half-maximal effect. A digest of the protocol: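 Human CYP2D6 (5 nM) with 30 uM Luciferin-ME EGE (at Km) in 100 mM KPO4, compound preincubated 10 min, then NADPH regeneration system for 60 min at room temperature. Luciferin read by luminescence; normalized to 1.43 uM quinidine.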
Cytochrome P450 2D6 (Homo sapiens), sequence (P10635 whole entry, looked up): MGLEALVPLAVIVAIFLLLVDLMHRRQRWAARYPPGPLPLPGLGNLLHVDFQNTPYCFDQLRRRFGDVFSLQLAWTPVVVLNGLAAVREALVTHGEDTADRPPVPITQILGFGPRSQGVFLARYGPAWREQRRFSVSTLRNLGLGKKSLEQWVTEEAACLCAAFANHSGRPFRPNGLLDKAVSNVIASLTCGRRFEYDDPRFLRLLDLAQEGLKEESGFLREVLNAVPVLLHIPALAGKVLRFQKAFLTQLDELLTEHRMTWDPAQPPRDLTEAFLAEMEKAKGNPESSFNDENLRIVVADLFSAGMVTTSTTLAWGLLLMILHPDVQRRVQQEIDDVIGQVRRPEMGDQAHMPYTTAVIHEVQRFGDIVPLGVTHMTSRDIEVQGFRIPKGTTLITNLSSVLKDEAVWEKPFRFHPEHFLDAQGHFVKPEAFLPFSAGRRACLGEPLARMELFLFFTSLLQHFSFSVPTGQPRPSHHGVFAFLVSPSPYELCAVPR

Assay [8] is described as follows: Confirmation and Secondary Assay for Modulators of Hemoglobin Beta Chain Splicing at IVS2 654 locus (AID 910).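 Note: HeLa cells stably carrying EGFP split by mutant beta-globin IVS2-654 intron; per-well total GFP intensity by laser scanning cytometry after 2-day treatment.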 An outline of the steps:
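Readout: per-well total peak green fluorescence (488 nm ex, 500–520 nm em) from objects 5–250 µm, reflecting correct splicing of an EGFP-654 reporter. Compounds were applied for 2 days at 37 °C to overnight-plated HeLa EGFP-654 cells; controls were DMSO and 500 nM IVS2-654 PNA.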

The nature of assay [9]: qHTS Assay for Identification of Small Molecule Agonists for Hypoxia Response Element Signaling Pathway (AID 914; active = well fitted activation curve with a large enough effect in the signal ratio, with a control signal flat, not every such curve was filed as active; the % refers to the signal ratio). The settings on record: ME-180 (cervical carcinoma) HRE-bla reporter, beta-lactamase ratio, CoCl2, 17 h; stronger effect = higher value. An outline of the steps: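 Reporter activity (beta-lactamase, CCF4 460nm/530nm ratio) in HRE-bla ME-180 cells is recorded after 17 h compound exposure with EC50 CoCl2 at 37 degrees Celsius. AC50 values come from titration data.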

Cytochrome P450 2C9 (Homo sapiens), sequence (P11712 whole entry, looked up): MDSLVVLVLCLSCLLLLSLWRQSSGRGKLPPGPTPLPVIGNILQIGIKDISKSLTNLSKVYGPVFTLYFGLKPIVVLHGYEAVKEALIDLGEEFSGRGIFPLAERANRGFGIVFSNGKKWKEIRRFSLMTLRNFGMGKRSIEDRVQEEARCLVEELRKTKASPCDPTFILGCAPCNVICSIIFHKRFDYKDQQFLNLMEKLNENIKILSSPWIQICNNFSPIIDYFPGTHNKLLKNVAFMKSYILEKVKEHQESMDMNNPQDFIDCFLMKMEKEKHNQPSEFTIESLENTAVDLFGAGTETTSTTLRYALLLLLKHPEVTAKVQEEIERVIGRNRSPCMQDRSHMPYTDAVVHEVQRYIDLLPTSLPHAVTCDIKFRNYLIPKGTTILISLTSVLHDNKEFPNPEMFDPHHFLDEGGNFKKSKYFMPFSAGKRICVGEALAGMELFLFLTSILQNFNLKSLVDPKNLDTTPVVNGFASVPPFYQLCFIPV
Guanine nucleotide-binding protein G(i) subunit alpha-1 (Homo sapiens), sequence (P63096 whole entry, looked up): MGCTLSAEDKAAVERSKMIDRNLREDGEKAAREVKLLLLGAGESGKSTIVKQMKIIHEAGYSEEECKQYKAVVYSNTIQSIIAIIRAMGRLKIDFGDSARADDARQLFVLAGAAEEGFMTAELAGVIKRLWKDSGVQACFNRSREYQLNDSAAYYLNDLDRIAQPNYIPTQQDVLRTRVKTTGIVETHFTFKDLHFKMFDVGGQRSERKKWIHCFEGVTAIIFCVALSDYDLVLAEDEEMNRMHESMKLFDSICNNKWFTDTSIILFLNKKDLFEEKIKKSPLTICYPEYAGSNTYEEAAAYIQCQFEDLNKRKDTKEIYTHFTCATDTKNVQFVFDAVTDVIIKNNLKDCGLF
Cytochrome P450 2C19 (Homo sapiens), sequence (P33261 whole entry, looked up): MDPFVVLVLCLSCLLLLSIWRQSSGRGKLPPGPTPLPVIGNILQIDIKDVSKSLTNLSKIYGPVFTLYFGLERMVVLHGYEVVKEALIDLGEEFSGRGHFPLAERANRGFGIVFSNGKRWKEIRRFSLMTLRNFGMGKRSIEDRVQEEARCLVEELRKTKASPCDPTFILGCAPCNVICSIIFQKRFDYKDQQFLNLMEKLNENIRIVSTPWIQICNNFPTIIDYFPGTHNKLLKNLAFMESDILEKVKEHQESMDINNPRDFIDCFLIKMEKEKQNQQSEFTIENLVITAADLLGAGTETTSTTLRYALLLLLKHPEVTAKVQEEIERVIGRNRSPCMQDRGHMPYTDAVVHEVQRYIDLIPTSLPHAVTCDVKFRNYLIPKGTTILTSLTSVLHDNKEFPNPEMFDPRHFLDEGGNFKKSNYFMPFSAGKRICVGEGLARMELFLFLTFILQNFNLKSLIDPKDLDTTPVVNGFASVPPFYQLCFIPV

Take `COc1ccccc1N1CCN(CCCCNS(=O)(=O)c2cccc3c(N(C)C)cccc23)CC1`: the compound was classed as inactive in assay [1]. Also, the Potency in assay [2] is 2510 nM (active); in assay [4] it was 501 nM (active). Moreover, in assay [3], the Potency result was “inactive”.
In the case of `CN(C)c1nc2c(Br)c(Br)c(Br)c(Br)c2[nH]1`, the result in assay [1] was inactive. The Potency is 20000 nM (active) in assay [2] and 501 nM (active) in assay [5]. Moreover, the Potency entry in assay [3] was “inactive”.
As for `O=c1[nH]c2cc([N+](=O)[O-])c([N+](=O)[O-])cc2[nH]c1=O`, the outcome in assay [1] was inactive. The Potency result in assay [6], in assay [3], in assay [7] and in assay [4] was “inactive” each time.
Regarding `O=C(O)c1cc([N+](=O)[O-])ccc1NCCCc1ccccc1`, the outcome in assay [1] was inactive. In addition, the Potency in [6] was 7.94 µM (active) and 501 nM (active). In addition, the Potency result in [7] and in assay [4] was “inactive” in each case.
For the compound `N#C/C(=C\c1ccc(O)c(O)c1)C(=O)NCc1ccccc1`, the compound was classed as inactive in [1]. The Potency entry in [6], in assay [3], in assay [7] and in assay [4] was “inactive” each time.
Regarding `O=Nc1ccc2oc(=O)ccc2c1`, the outcome in assay [1] was inactive.
As to `CNCC[C@H](Oc1ccc(C(F)(F)F)cc1)c1ccccc1`, the outcome in assay [1] and in assay [6] was inactive.
As to `Cc1ccc(O)c(N=Nc2ccccc2)n1`, the compound was called inactive in assay [1]. The Potency in assay [6] is 12.6 µM (active) and inactive; in assay [7], 3.98 µM (active) and inactive; in assay [4], 3.98 µM (active) and inactive. Further, in assay [3], the Potency result is “inactive”.
For the compound `O=C(O)c1cc(=O)c2c(Cl)cc(Cl)cc2[nH]1`, the outcome in assay [1] and in assay [8] was inactive. Besides, the Potency result in assay [6], in [2], in [7], in [5] and in [4] was “inactive” throughout.
Consider `N.N.O=C(O)C1(C(=O)O)CCC1.[Pt]`, for which the compound was classed as inactive in assay [1] and in assay [8]. Moreover, the values for the Potency in [6] and in assay [4] were 3.98 µM (active) and 3980 nM (active), respectively. The Potency entry in assay [2] and in assay [3] was “inactive” throughout.
On to `O=C(c1cc(O)c(O)c([N+](=O)[O-])c1)c1ccccc1F`, for which, in [1], the outcome was inactive. For the same compound, in assay [6], the Potency is 1.26 µM (active). Moreover, the Potency entry in assay [3] is “inactive”.
As to `Oc1ccccc1O`, the outcome in assay [1] was inactive. Further, the Potency result in assay [6], in assay [7] and in [4] was “inactive” each time.
For the compound `N[C@H](CCCP(=O)(O)O)C(=O)O`, in assay [1], the compound was called inactive. For the same compound, the Potency result in [6], in [7] and in assay [4] was “inactive” in each case.
Consider `C=C[C@H]1CN2CC[C@@H]1C[C@@H]2[C@@H](O)c1ccnc2ccc(OC)cc12`, for which the compound was classed as inactive in assay [1] and in [6]. The Potency result in [5] was “inactive”.
Turning to `COC(=O)c1c(C)[nH]c(C)c1C(=O)c1ccccc1Cc1ccccc1`, the compound was called inactive in assay [1]. Moreover, the Potency in [6] was 2.51 µM (active); in assay [2] it was 501 nM (active); in assay [4], 100 nM (active). Besides, the Potency entry in assay [3] was “inactive”.
For the compound `Brc1c(Br)c(Br)c2n[nH]nc2c1Br`, the call in [1] was inactive. The Potency in [2] was 2510 nM (active). In addition, the Potency entry in assay [3] was “inactive”.
With `NC(=O)C(=O)O`, in assay [1], the compound was called inactive.
Consider `O=C(O)CC[C@@H](C(=O)O)N1C(=O)c2ccccc2C1=O`, for which, in [1], the result was inactive. In assay [2], the Potency result was “inactive”. Further, the activity change, negative = inhibition in [7] is 21.6% [at 11.4 µM] (inactive).
On to `COc1cc2c(CCNC(C)=O)c[nH]c2cc1Cl`, for which the call in assay [1] was inactive. Besides, the Potency entry in [3] is “inactive”. The Potency result in assay [4] was “inactive and 5.01 µM (active)”.
As to `C[N+]1(C)CCC(OC(=O)C(c2ccccc2)c2ccccc2)CC1`, the call in [1] was inactive. For the same compound, the Potency result in assay [5] is “inactive”. In addition, the activation in assay [9] was 0.751% (inactive).
Consider `CCCN(CC1CC1)c1nc(C)nc(Nc2c(Cl)cc(Cl)cc2Cl)c1Cl`, for which the compound was classed as inactive in assay [1]. Also, the Potency result in assay [3] was “inactive”. Besides, the Potency entry in assay [7] is “inactive and 1.58 µM (active)”.
On to `CC(C)Cc1ccc([C@H](C)C(=O)O)cc1`, for which, in [1], the call was inactive. Moreover, the Potency result in [7] is “inactive”.
Turning to `O=C(O)c1cc(=O)c2ccccc2[nH]1`, the compound was classed as inactive in assay [1] and in assay [8].
Turning to `N#C/C(=C\c1ccc(O)c(O)c1)C(=O)c1ccc(O)c(O)c1`, the compound was called inactive in assay [1]. The Potency result in assay [3] and in [5] was “inactive” throughout.
In the case of `O=C(Nc1cccc(C(=O)Nc2ccc(S(=O)(=O)O)c3cc(S(=O)(=O)O)cc(S(=O)(=O)O)c23)c1)Nc1cccc(C(=O)Nc2ccc(S(=O)(=O)O)c3cc(S(=O)(=O)O)cc(S(=O)(=O)O)c23)c1`, the result in [1] was inactive. The Potency result in [3] was “inactive”. In addition, the activation in assay [9] was -24.7% (inactive).
As for `N=C(N)SCCc1ccc(CCSC(=N)N)cc1`, the compound was called inactive in [1]. The Potency result in assay [2] and in assay [5] was “inactive” in each case.
Regarding `NCCNC(=O)c1ncsc1-c1cccc(F)c1`, the compound was classed as inactive in assay [1]. The Potency result in assay [3] was “inactive”.
As for `CC(=O)SCC[N+](C)(C)C`, the compound was classed as inactive in assay [1]. Moreover, the Potency entry in assay [5] and in [4] was “inactive” in each case.
In the case of `COc1cccc(C(=O)NCCN2CCN(c3ccc(Cl)cc3)CC2)c1`, in [1], the result was inactive. In addition, the Potency result in assay [3] and in [5] was “inactive” in each case.
